Several values for one entry are separate records, joined by “and”; a condition that tells them apart may be missing. Equal entries are not always repeated. Structures can show the parent of a compound that is named as a salt. ± gives the standard deviation of the averaged measurements. The full ranking holds about 3,100 compounds; the median of “mean cytoplasmic OPP incorporation (global translation) relative to DMSO” is about 100, and the lowest 2% start at about 56. The sample holds the lowest values, similar compounds and a random draw of the others, so the mix is not that of the screen.
system: U2OS; experiment: mean cytoplasmic OPP incorporation (global translation) relative to DMSO (% of DMSO); higher = more protein synthesis; settings: 10 µM; 24 h
Description: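 Primary image-based screen in U2OS cells: compounds at 10 uM for 24 h, then a 1 h o-propargyl-puromycin (OPP) pulse, click labelling, and high-throughput microscopy. Mean cytoplasmic OPP intensity and nuclei count were normalised to DMSO wells within each plate (DMSO = 100) and averaged over triplicate plates.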

| SMILES | mean cytoplasmic OPP incorporation |
| --- | --- |
| CCOc1cc(N2CCC(O)CC2)ccc1Nc1ncc2c(n1)N(C)c1ccccc1C(=O)N2C | 110 |
| COc1cc(N2CCC(N)CC2)ccc1Nc1ncc(Cl)c(-c2c[nH]c3ccccc23)n1 | 36.5 |
| CNC(=O)c1ccccc1Nc1nc(Nc2ccc(N3CCOCC3)cc2OC)ncc1Cl | 90.7 ± 4.2 |
| OCc1c[nH]c2ccccc12 [Indole-3-carbinol] | 113 |
| O=C(/C=C/c1ccc(CN(CCO)CCc2c[nH]c3ccccc23)cc1)NO [LAQ824 (NVP-LAQ824, Dacinostat)] | 47.7 |
| c1ccc2c(Cc3c[nH]c4ccccc34)c[nH]c2c1 [Diindolylmethane] | 93.7 |
| CC(C)C[C@H](NC(=O)N[C@H](C(=O)N[C@@H](CCC(N)=O)C(=O)N[C@@H](C)C=O)[C@@H]1CCNC(=N)N1)C(=O)O [Elastatinal] | 98.9 |
| COc1cc(OC)c(C(=O)CCCCN2CCC3(CC2)NC(=O)NC3=O)cc1NS(=O)(=O)c1ccc(C(F)(F)F)cc1 | 129 |
| CC1=CC(=O)c2ccccc2C1=O [Menadione] | 95.2 |
| CC1(C)CCC2=C(O1)c1ccccc1C(=O)C2=O | 110 |
| CC1(C)C(=O)NC2=C1C(=O)C(=O)c1ccccc12 | 59.6 and 42.6 |
| c1cc2c(cc1C1CCCCC1)c1c3n2CCNC3CCC1 (configuration not stated) [Tetrindole mesylate] | 129 |
| C=C(C)[C@@H](CC=C(C)C)C[C@@]12C[C@@H](CC=C(C)C)C(C)(C)[C@@](CC=C(C)C)(C(=O)C(C(=O)c3ccc(O)c(O)c3)=C1O)C2=O [Garcinol] | 100 |
| C[C@@H](NCc1cc(Br)cc2[nH]c(=O)c(=O)[nH]c12)P(=O)(O)O | 96.4 |
| Cc1ccc(C(=O)Nc2ccc(CN3CCN(C)CC3)c(C(F)(F)F)c2)cc1C#Cc1cnc2cccnn12 | 32.7 |
| Cc1ccc(NC(=O)c2ccc(CN3CC[C@H](N(C)C)C3)c(C(F)(F)F)c2)cc1Nc1nccc(-c2cncnc2)n1 [Bafetinib (INNO-406)] | 118 |
| Cc1ccc(C(=O)Nc2ccc(CN3CCN(C)CC3)c(C(F)(F)F)c2)cc1C#Cc1cnc2[nH]ncc2c1 [GZD824 Dimesylate] | 37.4 |
| Cc1ccc(C(=O)Nc2cccc(C(F)(F)F)c2)cc1Nc1nc(-c2cccnc2)nc2c1cnn2C | 145 |
| O=C(Cc1ccccc1)Nc1cccc(C(=O)Nc2ccccc2C(=O)O)c1 | 106 |
| S=c1ccss1 [1,2-Dithiole-3-thione] | 115 |
| CC[C@H](C)[C@H](N)C(=O)N1CCSC1 [P32/98 hemifumarate salt] | 107 |
| NC(=O)c1ccncc1 [Isonicotinamide] | 109 |
| C=CC(=O)c1ccc2ccccc2c1 | 100 |
| O=C(/C=C/c1ccc2ccccc2n1)c1ccncc1 | 26.3 |
| COc1cc2c(NC3CCN(C)CC3)nc(N3CCCN(C)CC3)nc2cc1OCCCN(C)C | 112 |
| CCn1nnc2c(N3CCOCC3)nc(-c3ccc(NC(=O)Nc4ccc(C(=O)N5CCN(C)CC5)cc4)cc3)nc21 | 67.6 |

| SMILES | mean cytoplasmic OPP incorporation |
| --- | --- |
| NC(=O)Nc1cc(-c2cccc(F)c2)sc1C(=O)N[C@H]1CCCNC1 | 25.1 |
| Cc1c(C(=O)NC2CCCCC2)sc2nc3ccc(N)cc3n12 | 106 |
| NC(=O)Nc1sc(-c2ccc(F)cc2)cc1C(N)=O | 76.5 ± 9.7 |
| C[C@H]1O[C@@H](O[C@H]2[C@@H](O)C[C@H](O[C@H]3[C@@H](O)C[C@H](O[C@H]4CC[C@@]5(C)[C@H](CC[C@@H]6[C@@H]5C[C@@H](O)[C@]5(C)[C@@H](C7=CC(=O)OC7)CC[C@]65O)C4)O[C@@H]3C)O[C@@H]2C)C[C@H](O)[C@@H]1O [Digoxin] | 19 |
| Oc1ccc(-c2nc3cc(O)cc(Br)c3o2)cc1 | 89.5 |
| O=C[C@@H]1CCCN1C(=O)[C@@H]1CCCN1C(=O)OCc1ccccc1 [Z-Prolyl-prolinal] | 98 |
| N#C/C(=C\c1ccc(O)c(O)c1)C(=O)NCCCCc1ccccc1 | 87.8 |
| CCCCC[C@H](O)CC(=O)CCc1ccc(O)c(OC)c1 [Gingerol] | 102 |
| NC(C(=O)O)c1cc(O)cc(O)c1 (racemic) | 107 |
| N[C@@H](Cc1cc(I)c(O)c(I)c1)C(=O)O [3,5-Diiodo-L-tyrosine] | 100 |
| O=[N+]([O-])c1ccc2c(c1)S(=O)(=O)C=C2 [Stattic] | 48.5 |
| O=C1Nc2ccc([N+](=O)[O-])cc2C1=O [5-Nitroisatin] | 104 |
| CS(=O)(=O)Nc1ccc([N+](=O)[O-])cc1Oc1ccccc1 [Nimesulide] | 97.3 ± 5.5 |
| O=C(O)c1ccc(-c2ccc3cc(O)c(C45CC6CC(CC(C6)C4)C5)cc3c2)cc1 | 98.8 |
| Cc1ccc(C(=O)c2cc(/C=C/C(=O)NO)n(C)c2)cc1 | 99.3 |
| C1CCC(C(CC2CCCCN2)C2CCCCC2)CC1 (configuration not stated) [Perhexiline maleate] | 53 |
| CNC(C)C1CCC(N)C(OC2C(N)CC(N)C(OC3OCC(C)(O)C(NC)C3O)C2O)O1 (configuration not stated) [Gentamycin sulfate (Gentacycol)] | 107 |
| NCC1CCN(c2nccc(-c3ccc4ccccc4c3)n2)CC1 | 88.3 |
| C[C@H]1CC[C@@]2(OC1)O[C@H]1C[C@H]3[C@@H]4CC[C@@H]5C[C@@H](O[C@@H]6O[C@H](CO)[C@H](O)[C@H](O)[C@H]6O[C@@H]6O[C@H](CO)[C@@H](O)[C@H](O)[C@H]6O)CC[C@]5(C)[C@H]4CC[C@]3(C)[C@H]1[C@@H]2C [Timosaponin A-III] | 111 |
| C=CC(=O)Nc1cccc(Sc2nc(Nc3ccc(N4CCN(C)CC4)cc3)ncc2Cl)c1 | 57.4 |
| CNC(=O)c1nn(C)c2c1C(C)(C)Cc1cnc(Nc3ccc(N4CCN(C)CC4)cc3)nc1-2 | 89.3 and 44.9 |
| C=CC(=O)Nc1cccc(Oc2nc(Nc3ccc(N4CCN(C)CC4)cc3)ncc2Cl)c1 | 64.9 |
| O=C(NC[C@H](O)CN1CCc2ccccc2C1)c1ccnc(NC2CCC2)c1 | 107 |
| NCCCCCCCCCCNS(=O)(=O)c1cccc2c(Cl)cccc12 [A-7 hydrochloride] | 115 |
| CC(C)c1ccc(Cn2ccc3c4c(N)nc(NC5CC5)nc4ccc32)cc1 | 40.1 |
| O=C(NCCN1CCCCC1)c1ccc(I)cc1 [N-[2-(Piperidinylamino)ethyl]-4-iodobenzamide] | 100 |

Reference: the supplement of paper PMC8183993
